The source made the active and inactive calls. How the source made its calls: active means hit-call score of the fitted dose curve at least 0.9, where 1 is the maximum; inactive means score below 0.9.

What is called AC50 is the midpoint of the concentration-response curve, whichever way the signal moves.

The assay can be described thus: ATG_SREBP_CIS: Attagene CIS-FACTORIAL HepG2 Assay for human Sterol Regulatory Element Binding (SREBP) (AID 2282962). The note with it: HepG2 Attagene cis-factorial SREBP reporter, mRNA; actives raise or lower the signal. Here is the method:
ATG_CIS is a cell-based, multiplexed-readout assay that uses HepG2, a human liver cell line, with measurements taken at 24 hours after chemical dosing in a 24-well plate.ATG_SREBP_CIS is one of 52 assay component(s) measured or calculated from the ATG_CIS assay. It is designed to make measurements of mRNA induction, a form of inducible reporter, as detected with fluorescence intensity signals by Reverse transcription polymerase chain reaction (RT-PCR) and Capillary electrophoresis technology.Data from the assay component ATG_SREBP_CIS was analyzed into 1 assay endpoint. This assay endpoint, ATG_SREBP_CIS, was analyzed with bidirectional fitting relative to DMSO as the negative control and baseline of activity. Using a type of inducible reporter, measures of mRNA for gain or loss-of-signal activity can be used to understand the reporter gene at the transcription factor-level as they relate to the gene SREBF1. Furthermore, this assay endpoint can be referred to as a primary readout, because this assay has produced multiple assay endpoints where this one serves a reporter gene function. To generalize the intended target to other relatable targets, this assay endpoint is annotated to the dna binding intended target family, where the subfamily is basic helix-loop-helix leucine zipper.
Human liver HepG2 cells are transiently transfected with multiple reporter transcription units (MRTUs) in 6-well plates using FuGene 6 reagent (Roche; 3 ml FuGene/1 mg DNA). The MRTU constructs are regulated by a cis-regulating element (promoter). […] A major difference between the CIS and TRANS system is that in CIS activities of endogenous TFs are measured, whereas the TRANS assay evaluates changes in activities of exogenous, chimeric NR-Gal4 proteins. […] At the end of 24 hour incubation, total RNA was isolated using TriZol reagent (Invitrogen). The isolated RNA is then reverse-transcribed using oligo(dT) primer and Mo-MLV reverse transcriptase (Invitrogen) with DNAse I (Ambion) treatment for 30 min. The one-tenth of the produced cDNA was amplified by PCR using Taq DNA polymerase (Invitrogen) and two reporter sequence-specific primers. The PCR products were fluorescently labeled by primer extension with 6-arboxyfluorescein (6-FAM) 5'-labeled reporter sequence-specific primer (2 min at 95 C, 20 s at 68 C and 10 min at 72 C) and these products were digested with 5U of HpaI (New England Biolabs) for 2h at 37 C. The fragments were purified using Qiaquick PCR columns (Qiagen), analyzed on an ABI 3130xL genetic analyzer (Applied Biosystems) with peak positions identified by using a set of X-rhodamine (ROX)-labeled MapMarker1000 molecular weight standards (BioVentures). The raw capillary electrophoresis data was processed using Attagraph software (Attagene).
Consider `COCC(C)N(C(=O)CCl)c1c(C)csc1C` (stereo not given), for which the AC50 is 5.88 µM (active). Turning to `CCCCOCN(C(=O)CCl)c1c(CC)cccc1CC`, the outcome was inactive. On to `CCNP(=S)(OC)O/C(C)=C/C(=O)OC(C)C` (stereo not given), for which the AC50 was 16.3 µM (active). Turning to `COC(=O)NC(=S)Nc1ccccc1NC(=S)NC(=O)OC`, the result was inactive.

`Nc1c(Cl)c(F)nc(OCC(=O)O)c1Cl`: the result was inactive. As to `COc1ccc(-c2ccccc2)cc1NNC(=O)OC(C)C`, the AC50 is 15.2 µM (active). For `O=P(O)(O)CCCl`, the compound was classed as inactive. Take `CC(C)NC(=O)N1CC(=O)N(c2cc(Cl)cc(Cl)c2)C1=O`: the compound was called inactive.

Take `CCOc1nc(F)cc2nc(S(=O)(=O)Nc3c(Cl)cccc3Cl)nn12`: the call was inactive. In the case of `CC1(C)C(C(=O)OC(C#N)c2cccc(Oc3ccccc3)c2)C1(C)C` (stereo not given), the result was inactive.

Turning to `CC1(C)CCC(=Cc2ccc(Cl)cc2)C1(O)Cn1cncn1` (stereo not given), the half-maximal activity concentration (AC50) was 15 µM (active). Same read-out and setting: in the case of `CCOC(=O)C(C)OC(=O)c1cc(Oc2ccc(C(F)(F)F)cc2Cl)ccc1[N+](=O)[O-]` (stereo not given) it was 19.3 µM (active). For `CNC(=O)N(C)c1nnc(C(C)(C)C)s1`, the call was inactive. The same measure, in the same setting: to `Cc1nc(N(C)C)nc(OC(=O)N(C)C)c1C` belongs “inactive”; to `Cc1ccc(N=CN(C)C=Nc2ccc(C)cc2C)c(C)c1`, “inactive”. On to `CCN(CC)C(=O)C(C)Oc1cccc2ccccc12` (stereo not given), for which the AC50 is 28.8 µM (active).

For the compound `CCOP(=O)(OCC)Oc1nc(Cl)c(Cl)cc1Cl`, the AC50 was 15.6 µM (active). On to `CC(C)C1(C)N=C(c2ncccc2C(=O)O)NC1=O` (stereo not given), for which the result was inactive. Take `CCOP(=S)(OCC)Oc1nc(Cl)n(C(C)C)n1`: the AC50 is 5.98 µM (active).

Regarding `N#Cc1c(Cl)cccc1Cl`, the compound was called inactive.

As for `CC(C)Oc1cccc(NC(=O)c2ccccc2C(F)(F)F)c1`, the compound was classed as inactive. As for `O=c1n(Cl)c(=O)n(Cl)c(=O)n1Cl`, the result was inactive. Turning to `Cc1cc(C)nc(Nc2ccccc2)n1`, the concentration at half-maximal activity (AC50) is 23 µM (active).

Consider `CCOc1nc(C(Cl)(Cl)Cl)ns1`, for which the compound was called inactive. As to `CNC(=O)Oc1cccc2ccccc12`, the result was inactive. Consider `Nc1c(Cl)c(Cl)nc(C(=O)O)c1Cl`, for which the outcome was inactive. As to `COCC(=O)N(c1c(C)cccc1C)C(C)C(=O)OC` (stereo not given), the result was inactive. In the case of `CC(C)N1C(=O)c2ccccc2NS1(=O)=O`, the AC50 was 50 µM (active).

With `N#CN=C1SCCN1Cc1ccc(Cl)nc1`, the outcome was inactive. Turning to `COP(=O)(OC)O/C(C)=C/C(=O)N(C)C`, the compound was classed as inactive. Regarding `COP(=S)(OC)SCn1nnc2ccccc2c1=O`, the AC50 is 19.8 µM (active). On to `COP(=S)(OC)Oc1ccc([N+](=O)[O-])c(C)c1`, for which the AC50 is 14 µM (active). `O=C(O)c1c(Cl)ccc2cc(Cl)cnc12`: the compound was called inactive. The same measure, in the same setting: to `CC1(C)C(C=C(Cl)Cl)C1C(=O)OC(C#N)c1cccc(Oc2ccccc2)c1` (stereo not given) belongs “inactive”. On the same count and under the same terms, to `Cn1c(-c2ccccc2)cc(-c2ccccc2)[n+]1C` belongs “inactive”; to `CC1(C)CON(Cc2ccccc2Cl)C1=O`, “inactive”. As for `CC(C)Nc1nc(Cl)nc(NC(C)C)n1`, the compound was classed as inactive. As for `CC(C)(C)C(=O)C(Oc1ccc(Cl)cc1)n1cncn1` (stereo not given), the call was inactive. With `Clc1cccc(C(Cl)(Cl)Cl)n1`, the result was inactive. In the case of `CS(=O)(=O)c1cc(C(F)(F)F)ccc1C(=O)c1cnoc1C1CC1`, the result was inactive.

Source of the values: PubChem BioAssay (EPA / NIEHS).
